Assay results from PubChem BioAssay AID686978 (National Center for Advancing Translational Sciences (NCATS), 2013).
Several values for one entry are separate records, joined by “and”; a condition that tells them apart may be missing. Equal entries are not always repeated. The whole screen tested about 420,000 compounds, of which about 64,000 (15%) were called active. Not shown: some 27% with an inconclusive outcome. Calls come from the whole dose curve; as a rule, active = well fitted inhibition curve with a large enough effect; inconclusive = small, poorly fitted or top-dose-only effect; inactive = flat fitted curve, though single readings scatter. A selection follows. Where a call stands in place of a potency, no number is given.

Assay: qHTS for Inhibitors of human tyrosyl-DNA phosphodiesterase 1 (TDP1): qHTS in cells in absence of CPT; note: nearly all actives have a fitted effect of over 55% in size
Settings: DT40 Tdp1-/- hTDP1 cells, no CPT, ATP luminescence, 48 h; activity change, negative = growth inhibition: at 46.2 µM (top of the series)
Method in brief: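 Chicken DT40 Tdp1-/- cells complemented with human TDP1, screened without camptothecin (DMSO vehicle only), 400 cells/well. Compounds pin-transferred, cells incubated at 37 °C for at least 48 hr. Growth read as ATP-dependent luminescence (CellTiter-Glo, 30 min at RT).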
Potency is the fitted concentration of half-maximal effect.

SMILES | Potency
CCOC(=O)C1CCN(S(=O)(=O)c2ccc3c(c2)N(C(C)=O)CCO3)CC1 | inactive
Cc1nc2ccccc2c(-c2ccccc2)c1C(=O)c1ccccc1 | inactive
Nc1ccccc1SCc1cc([N+](=O)[O-])cc2c1OCOC2 | inactive
COc1ncnc2c1N=C1CC(C)(C)CC(N)=C1S2 | inactive
Nc1cc2c(cc1Br)-c1ccc(F)cc1C2=O | inactive
COCCCNC(=O)CN1C(=O)CSc2ccc(S(=O)(=O)N3CCOCC3)cc21 | inactive
COc1ccccc1/C=N\Nc1cc(C)nc(-n2nc(C)cc2C)n1 | 5.17 µM (active)
CCOC(=O)c1ccc(NC(=O)c2c(N)n(C)c(=O)[nH]c2=O)cc1 | inactive
O=C(CSc1nncn1-c1cccnc1)N1CCOCC1 | inactive
COc1cc2nnn(-c3ccncc3)c2cc1OC | inactive
CSc1nn(Cc2cccc(C)c2)c(N)c1S(=O)(=O)c1ccccc1 | 18.4 µM (active)
c1ccc(-c2c[nH]c(-c3ccccc3)c2)cc1 | inactive
CCCCN1C(=O)/C(=C/C=C2/C=Cc3ccccc3N2CC)SC1=S | 8.2 µM (active)
Cc1ccc(NC(=O)C2CCC(C(C)(C)C)CC2)cc1S(=O)(=O)N1CCOCC1 (configuration not stated) | 20.6 µM (active)
CCNC(=O)C1(C)CCN(Cc2ccc(C(=O)OCC)o2)C1 (configuration not stated) | inactive
O=C(NCCCNC(=O)c1ccccc1Cl)c1cnccn1 | inactive
CC(C)=C(NC(=O)c1ccco1)C(=O)NCCc1nc2ccccc2[nH]1 | inactive
CCCC1CC(C)(C(=O)Cn2[nH]c(=O)ccc2=O)OC1=O (configuration not stated) | inactive
COCCCn1c(C(=O)NC2CCCCC2)cc2c(=O)n3cccc(C)c3nc21 | 16.4 µM (active)
CCNC(=O)Nc1ccc(S(=O)(=O)Nc2cnc(C)nc2C)cc1 | inactive
COCc1c(C(=O)N/N=C/C2CC=CCC2)nnn1-c1nonc1N (configuration not stated) | inactive

SMILES | Potency
Cc1nc(C)c(C(=O)Nc2cccc(C)c2C)o1 | inactive
O=C(CCn1ccc([N+](=O)[O-])n1)Nc1nccs1 | inactive
CN(C(=O)CSc1nnnn1-c1ccccc1)C1CCCCC1 | inactive
Cc1ccc(SCc2c(C(=O)N/N=C/c3cccnc3)nnn2-c2nonc2N)cc1 | inactive
C=CCn1c(COc2ccc(F)cc2)nnc1SCC(=O)Nc1cccc(S(N)(=O)=O)c1 | inactive
COc1ccc(N(C)C(=O)C2CCN(S(=O)(=O)c3cc(Br)cc4c3N(C(C)=O)CC4)CC2)cc1 | inactive
COc1ccc(C(C#N)(CC(=O)O)c2cnccn2)cc1OC (configuration not stated) | inactive
Cc1ccc(Cn2c(C)c3cnn(CC(=O)NCc4ccccc4)c(=O)c3c2C)cc1 | 2.91 µM (active)
O=C(NCc1ccc2c(c1)OCO2)c1sccc1Br | inactive
COc1ccc2[nH]c3c(c2c1)CCN1C(=O)C(CC(=O)NCc2cccc(C(F)(F)F)c2)C[C@H](C(=O)N2CCOCC2)[C@@]31C (some centres not stated) | inactive
NC(=O)C1CCN(C(=O)c2ccc(F)c(S(=O)(=O)N3CCOCC3)c2)CC1 | inactive
Cc1cccc(OCC(=O)NCCCNC(=O)c2ccccn2)c1 | inactive
C=C(C)Cn1c(N2CCN(CC)CC2)nc2c1c(=O)[nH]c(=O)n2C | inactive
O=C(NCCCn1ccnc1)C1CCCN(S(=O)(=O)c2cc(Cl)ccc2Cl)C1 (configuration not stated) | inactive
CCN(CC)C(=O)CSc1nc2cc3c(cc2c(=O)n1CCCC(=O)NCc1ccc2c(c1)OCO2)OCO3 | 16.4 µM (active)
CC(C)(C)n1nnnc1C(c1ccc(Cl)cc1)N1CCSCC1 (configuration not stated) | inactive
O=C(OCc1cc(Cl)ccc1OC(F)F)c1cccnc1 | inactive
CC1CCCN(S(=O)(=O)c2ccc3[nH]c(=O)cc(C(=O)NCCc4ccc(Cl)cc4)c3c2)C1 (configuration not stated) | inactive
Brc1ccc(CN2CC[C@H]3C=CCc4cccc(c43)C2)cc1 | 15.8 µM (active) and 20.6 µM (active)
CCCCN1C(=O)CC(N2CCOCC2)C1=O (configuration not stated) | inactive
C[C@H]1CN([C@@H](C)CO)C(=O)CCCn2cc(nn2)CO[C@@H]1CN(C)S(=O)(=O)c1cccc(C#N)c1 | inactive

SMILES | Potency
Cc1ccc2nc(/C(C#N)=C/c3ccccc3F)[nH]c2c1 | 18.4 µM (active)
Cn1nc(C(=O)OCC(=O)N(Cc2ccccc2)C(C)(C)C)c2ccccc2c1=O | inactive
O=C(NCc1cccnc1)c1nc(-c2cccs2)no1 | inactive
COc1cc(N2C(=O)CC3(CCCC3)CC2=O)cc(OC)c1OC | inactive
COCCCNC(=S)NC(=O)c1ccc([N+](=O)[O-])cc1 | inactive
Cc1ccc(S(=O)(=O)N2CCC(C(=O)NCC3CCCO3)CC2)cc1 (configuration not stated) | inactive
CCOC(=O)c1cc(NC(=O)c2cccnc2)cc(C(=O)OCC)c1 | inactive
Cc1ccc(NC(=O)c2csc3c2CCCC3)cc1 | inactive
COc1ccc(S(=O)(=O)N2CCN(CC(=O)N3CCOCC3)CC2)cc1OC | inactive
Cc1ccccc1-n1c(SCC(=O)Nc2cccc3ccccc23)nc(O)cc1=O | inactive
COCCNC(=O)C1CCN(C(=O)C2CC(=O)N(c3ccc(C)cc3)C2)CC1 (configuration not stated) | inactive
CC(CCc1ccccc1)NC(=O)c1ccc(Br)o1 (configuration not stated) | inactive
C=CCC[C@H](Cc1ccc(F)cc1)C(=O)OC[C@@H](Cc1c[nH]c2ccccc12)NC(=O)[C@H](CC=C)CC(=O)N[C@H](CO)Cc1ccccc1 | 20.6 µM (active)
CCN(CC)c1ccc(/C=N/NC(=O)CNC(=O)c2cccs2)cc1 | inactive
CC1(C(=O)NCc2ccc3c(c2)OCO3)CCN1C(=O)Cc1cccs1 (configuration not stated) | inactive
Cc1ccc(C(=O)Nc2nc(-c3ccccc3)ns2)cc1 | inactive
Cc1ccc(C(=O)N/C(=C\c2ccco2)C(=O)N2CCSCC2)cc1C | inactive
CCNCCC(=O)N1c2ccccc2Sc2ccc(NC(=O)OCC)cc21 | 13 µM (active)
COc1cccc(C2C(C(=O)Nc3ccc(C)cc3C)=C(C)Nc3c(C(=O)Nc4ccccc4)cnn32)c1 (configuration not stated) | inactive
O=C(CN1C(=O)NC2(CCCCC2)C1=O)NCCc1c[nH]c2ccccc12 | inactive
